IL1B secr inh: qHTS for Inhibitors of Inflammasome Signaling: IL-1-beta AlphaLISA Primary Screen; 4.7% of 360,000 active; THP-1 LPS/ATP IL-1B secretion, AlphaLISA, 16 h; hits give low values; activity change, % at 57.5 µM; in the data active means activity change below about -50%; inconclusive means mostly about -30% to -49%
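Secreted IL-1B measured by AlphaLISA bead assay after 16 h compound exposure of THP-1 cells; compounds (final up to 57.5 uM) added 1 h before LPS (250 ng/mL) and ATP (1.25 mM) stimulation; lower signal means less secretion.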
VP16 counter: VP16 counterscreen qHTS for inhibitors of ROR gamma transcriptional activity | Drosophila S2 Gal4-VP16 UAS-luciferase, luminescence, 20 h | Potency, µM (top dose mostly 53.6 µM), usual class: inhibitors | 3.5% of 310,000 active | AID 2546, 2010;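 further: Gal4-VP16 expression switched on by copper sulfate through the metallothionein promoter; nearly all actives have a fitted effect of over 50% in size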
LDHA inh: qHTS assay for inhibitors of human lactate dehydrogenase; L-lactate dehydrogenase A chain (Homo sapiens), P00338; purified LDHA, NADH/diaphorase-resazurin fluorescence; hits give low values; activity change, % (values are at about 110 or 230 µM); 0.15% of 480,000 active; in the data active means activity change below about -30%; inconclusive means mostly about -25% to -30%
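Enzyme activity of human lactate dehydrogenase 5 (2 nM; 0.06 mM NADH, 0.2 mM pyruvate, 5 min, RT) is measured via a resazurin/diaphorase fluorescence readout of residual NADH.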
TDP1 cell noCPT: qHTS for Inhibitors of human tyrosyl-DNA phosphodiesterase 1 (TDP1): qHTS in cells in absence of CPT; DT40 Tdp1-/- hTDP1 cells, no CPT, ATP luminescence, 48 h; Potency, µM (doses to about 46.2 µM), usual class: inhibitors; 15% of 420,000 active; AID 686978, 2013; further: nearly all actives have a fitted effect of over 55% in size
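Compound effects on proliferation are scored in DT40 Tdp1-/-;hTDP1 cells in the absence of CPT. ATP levels (CellTiter-Glo luminescence) are recorded after a ≥48 hr, 37 °C incubation.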
RORg inh: qHTS for inhibitors of ROR gamma transcriptional activity | Drosophila S2 Gal4-RORgamma UAS-luciferase reporter, 20 h | Potency, µM (series often up to 53.6 µM), hits mostly inhibitors | 5.4% of 310,000 active; further: nearly all actives have a fitted effect of over 60% in size
Target sequence (P51450 whole entry, looked up, the tested form may be a part): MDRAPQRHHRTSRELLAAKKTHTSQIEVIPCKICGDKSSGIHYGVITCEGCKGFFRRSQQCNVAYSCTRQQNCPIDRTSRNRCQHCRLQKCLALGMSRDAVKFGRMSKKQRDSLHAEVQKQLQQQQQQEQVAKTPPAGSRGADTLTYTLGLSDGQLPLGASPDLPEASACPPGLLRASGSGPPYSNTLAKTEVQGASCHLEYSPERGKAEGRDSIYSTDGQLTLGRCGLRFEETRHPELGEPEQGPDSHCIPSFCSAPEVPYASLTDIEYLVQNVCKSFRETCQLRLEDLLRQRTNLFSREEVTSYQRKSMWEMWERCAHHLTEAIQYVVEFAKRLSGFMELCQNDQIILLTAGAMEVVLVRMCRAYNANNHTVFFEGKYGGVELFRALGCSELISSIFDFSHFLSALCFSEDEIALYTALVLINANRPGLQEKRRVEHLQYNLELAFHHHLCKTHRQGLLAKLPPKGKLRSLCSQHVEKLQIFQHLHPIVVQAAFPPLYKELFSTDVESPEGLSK
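Read-out: Photinus luciferase luminescence; inhibitors lower reporter signal. Insect Schneider cells with Gal4-ROR gamma fusion under metallothionein promoter, UAS reporter; 700 uM final copper sulfate induction, 20 hr, ambient temperature.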
TDP1 cell CPT: qHTS for Inhibitors of human tyrosyl-DNA phosphodiesterase 1 (TDP1): qHTS in cells in presence of CPT; chicken DT40 Tdp1-/-;hTDP1 cells + 20 nM CPT, ATP luminescence, 48 h; Potency, µM (titrated, usually from 46.2 µM), actives largely listed as inhibitors; 12% of 420,000 active; AID 686979, 2013; further: nearly all actives have a fitted effect of over 55% in size
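Chicken DT40 Tdp1-/- cells complemented with human TDP1, 400 cells/well, exposed to compounds plus 20 nM camptothecin for at least 48 h at 37 C; viability read as ATP content by CellTiter-Glo luminescence.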
Numbers stand for hits; n = inactive; u = inconclusive; x = no result shown; [ ] = dose if it differs, or a comment. Hits are enriched below; roughly 18% of the tested compounds scored in any of these assays. Unless noted, the call rests on the fitted dose curve; in most records, active means well fitted curve in the direction sought with a large enough effect; inconclusive means small, poorly fitted or top-dose-only effect, or another doubt; inactive means no such curve, though single readings can be large; an effect the other way counts as inactive or inconclusive.

SMILES	IL1B secr inh	VP16 counter	LDHA inh	TDP1 cell noCPT	RORg inh	TDP1 cell CPT
NC(=S)N=Nc1ccc(NN=C(N)N)cc1	n	n	n	1.46µM	u	1.3µM
O=C(CCl)Nc1cccc(Oc2cnccn2)c1	-87.9	u	n	9.2µM	u	18.4µM
COc1ccc(NCC(=O)Nc2ccccc2C(=O)NC2CC2)cc1	x	x	n	x	x	x
Cc1ccc2cc(CCNC(=O)c3cc4ccccc4o3)c(=O)[nH]c2c1C	n	n	n	u	n	u
Cc1ccc(-c2cc3nc(-c4ccccc4)cc(N4CCC5(CC4)OCCO5)n3n2)cc1	n	n	n	18µM	u	16µM
c1ccc2c(c1)CCc1c-2nc2ccccc2c1N1CCOCC1	n	n	n	u	n	11.6µM
COc1cc(C2c3c(-c4cc(C)cc(C)c4O)n[nH]c3C(=O)N2Cc2cccnc2)ccc1O (stereo unspecified)	x	x	n	x	x	x
Cc1ccsc1C(=O)OCC(=O)NC(=O)NC1CCCCC1	x	x	n	x	x	x
CCc1ccc(NC(=O)c2ccc(F)c(S(=O)(=O)N(C)C3CCCCC3)c2)cc1	x	x	n	20.6µM	x	u
O=C(NCc1ccc(C(F)(F)F)cc1)C1CCN(S(=O)(=O)/C=C/c2ccccc2)CC1	x	x	n	x	x	x
N/C(=N\OC(=O)c1cccc(Cl)c1)c1ccccn1	n	u	n	u	u	n
O=C(CCCn1c(SCc2cccc([N+](=O)[O-])c2)nc2ccccc2c1=O)NCC1CCCO1 (stereo unspecified)	u	n	n	23µM	u	u
O=C(NC1=NCCS1)c1ccc(Cl)c(Cl)c1	n	u	n	n	11.2µM	n
COc1ccc(Nc2nc(N3CCOCC3)nc3c2cnn3C)cc1	x	x	n	x	x	x
CCOc1ccccc1NC(=O)c1c(NCc2sccc2C)sc2c1CCCCC2	x	x	n	15µM	x	8.2µM
CN(Cc1ccc(Br)cc1)C(=O)CN1CCCC1c1ccc2c(c1)OCCO2 (stereo unspecified)	x	x	n	x	x	x
N/C(=N\OC(=O)c1ccc(Cl)c([N+](=O)[O-])c1)c1ccccn1	-107	n	n	n	n	n
CC(=O)N(C)c1ccc(OCC(O)Cn2c(C)nc3ccccc32)cc1 (stereo unspecified)	n	16µM	n	6.5µM	n	5.8µM
O=C(c1cc(-c2ccco2)nc2ccccc12)N1CCCCCC1	x	x	n	x	x	x
Nc1ccc(CNC(=O)c2cc3cc(Cl)ccc3nc2N)cc1	n	x	n	u	x	u
CNS(=O)(=O)c1ccc(C)c(C(=O)Nc2ccc(N3CCCCC3)c3ccncc23)c1	x	x	n	x	x	x
COc1ccc(NC(=O)c2cc(-c3ccco3)nc3ccccc23)cc1	n	x	n	u	x	n
COc1ccc(-c2[nH]c3ccccc3c2SCCNC(=O)c2ccccc2)cc1	n	u	n	9.2µM	u	13µM
CCCN1C2=NCCCN2c2ccccc21	n	n	n	n	n	n
Fc1ccc(C2=Nn3c(nnc3-c3ccccn3)SC2)cc1	x	x	n	x	x	x
SMILES	IL1B secr inh	VP16 counter	LDHA inh	TDP1 cell noCPT	RORg inh	TDP1 cell CPT
COc1cccc(NC(=O)CN(C)C(=O)c2ccccc2-c2nc3ccccc3s2)c1	n	x	n	23µM	x	u
CCc1ccccc1N(C(C)=O)c1nc(COc2ccccc2C(N)=O)cs1	x	x	-30.1	x	x	x
Cc1ccc(NC(=S)NCc2ccccn2)cc1	n	16µM	n	n	4µM	n
COc1cccc2c(=O)c3ccccc3oc12	n	n	n	n	n	n
CCN(CC)CCCNC(=O)C(C)C1CCN(C(=O)c2ccc3nc(-c4ccccc4)oc3c2)CC1 (stereo unspecified)	x	x	n	x	x	x
COc1cc(C2CC(=O)Nc3ccsc32)ccc1OCc1ccccc1 (stereo unspecified)	x	x	n	x	x	x
CC(=O)c1ccc(OCc2coc(-c3cccc(Cl)c3)n2)cc1	x	x	n	x	x	x
O=C(CCCN1C(=O)c2cccnc2Oc2ccc(Cl)cc21)NCc1ccc(F)cc1	x	x	n	u	x	u
O=C(N/N=C/c1ccc(N2CCOCC2)s1)c1ccc(O)cc1	u	x	n	n	x	n
COc1ccc(CNC(=O)CN(Cc2ccc(Cl)cc2)S(=O)(=O)c2ccccc2)cc1	u	n	n	u	n	u
CCn1c(SCc2cc(OC)c(Br)cc2OC)nc2cc(S(N)(=O)=O)ccc21	x	x	n	x	x	x
Cc1ccc(S(=O)(=O)c2nc(S(=O)(=O)c3ccc(C)cc3)c(NC(C)C)s2)cc1	x	x	n	u	x	16.4µM
O=c1[nH]cnc2c1ncn2C1CCC(CO)O1 (stereo unspecified)	n	x	n	u	x	13µM
COc1ccc(NC(=S)NCc2cccn2C)cc1	n	n	n	n	n	n
CCOC(=O)c1cccc(NC(=O)c2cnc3ccccc3n2)c1	n	u	n	26µM	u	u
C/C(=N\NC(=O)CNC(=O)c1cccs1)c1ccc(Cl)c(Cl)c1	n	n	n	u	n	2.6µM
CC(C)(C)OC(=O)N1CCC(c2c(C(=O)N3CCN(C4CCCCC4)CC3)cnn2-c2ccc(F)cc2)CC1	n	n	n	n	n	n
CN1CCN(C(=O)CN2CCN(C(C(=O)O)c3cn(CCC(=O)O)c4cc(F)ccc34)CC2)CC1 (stereo unspecified)	x	x	n	x	x	x
COc1ccc(OC)c(CNc2ccc3c(c2)CCC3)c1	n	x	n	16µM	x	u
S=c1[nH]nc(CCc2nc3ccccc3[nH]2)n1-c1cccc(Cl)c1	n	n	n	n	n	n
COc1ccc(CCN(C)Cc2nc(-c3cnccn3)no2)cc1OC	n	n	n	n	n	n
CCOc1cccc2cc(S(=O)(=O)c3cccc(Cl)c3)c(=O)oc12	x	x	n	x	x	x
Cc1cc(NC(=O)c2cnn(-c3ccccc3)c2-n2cccc2)ccc1Br	x	x	n	u	x	18µM
Cc1ccc(NC(=O)Cn2c(=O)c3c(C)cc(C)nc3n(-c3ccccc3)c2=O)c(Cl)c1	x	x	n	x	x	x
Cc1cc(NC(=O)CSc2nnnn2-c2cccc(C)c2C)n(-c2ccccc2)n1	x	x	n	x	x	x
CC(=O)c1ccc(S(=O)(=O)NCCC(=O)NCCc2c[nH]c3ccccc23)cc1	n	x	n	u	x	u
CCOc1ccc(C(=O)NC(=S)Nc2ccccc2N2CCCCC2)cc1[N+](=O)[O-]	n	0.501µM	n	u	u	18.4µM
CCOc1ccc(-c2cnc(NCc3ccc(C(F)(F)F)cc3)n2C)cc1	x	x	n	5.8µM	x	5.2µM
Fc1cccc(NC(=S)Nc2cccnc2)c1	n	n	n	u	n	n
COc1ccccc1OCCn1c(NC(=O)c2ccc(Cl)cc2)nc2ccccc21	x	x	n	n	x	n

Screening results: PubChem, National Center for Advancing Translational Sciences (NCATS)
